Laboratory results reported in PubChem BioAssay (NCATS).
Records with an inconclusive call do not appear. The source made the active and inactive calls. Calls follow the shape of the dose curve; as a rule, active = well fitted curve in the direction sought with a large enough effect; inconclusive = small, poorly fitted or top-dose-only effect, or another doubt; inactive = no such curve, though single readings can be large; an effect the other way counts as inactive or inconclusive.

Experiments:
[1] = S16 Schwann cell viability assay (CellTiter-Glo assay) (AID 624031); details: S16 rat Schwann cells viability, 24 h; series mostly up to 57.5 µM;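 also: cellular ATP luminescence as a viability measure; nearly all actives have a fitted effect of over 70% in size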
Procedure, shortened: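 Untransfected S16 rat Schwann cells; compound 24 h, 37 °C/5% CO2; CellTiter-Glo ATP luminescence. % activity vs no-cell wells and DMSO controls (0%); concentration-effect curves classed by r2, response magnitude, activity.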

[2] = S16 Schwann cell PMP22 intronic element firefly luciferase assay (AID 624032); details: S16 rat Schwann cells, PMP22 element FLuc, 24 h; series mostly up to 57.5 µM; also: nearly all actives have a fitted effect of over 30% in size
Procedure, shortened: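 Luciferase reporter of PMP22 intronic-element expression in stably transfected S16 rat Schwann cells, read by ONE-Glo luminescence after 24 h compound exposure at 37 C. Activity scaled between DMSO (0%) and positive-control PTC124; concentration-effect curves quality-classified.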

AA1029 = experiment: qHTS profiling for inhibitors of Plasmodium falciparum proliferation (AID 504749); also: nearly all actives have a fitted effect of over 60% in size; details: P. falciparum in erythrocytes, SYBR Green DNA, 72 h; series mostly up to 28.7 µM
Procedure, shortened: (§1)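 SYBR Green fluorescence of parasite DNA, read after lysis and overnight dark incubation, measured growth over 72 h in erythrocyte culture at 0.3% parasitemia and 2.5% hematocrit. Data normalised to DMSO and 0.29 uM artemisinin, with plate-drift correction.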

C2A = experiment: as above; details: P. falciparum in erythrocytes, SYBR Green DNA, 72 h; series mostly up to 28.7 µM
Procedure, shortened: as §1

CP211 = experiment: as above; details: P. falciparum in erythrocytes, SYBR Green DNA, 72 h; series mostly up to 28.7 µM
Procedure, shortened: as §1

CP215 = experiment: as above; details: P. falciparum in erythrocytes, SYBR Green DNA, 72 h; series mostly up to 28.7 µM
Procedure, shortened: as §1

CP217 = experiment: as above; details: P. falciparum in erythrocytes, SYBR Green DNA, 72 h; series mostly up to 28.7 µM
Procedure, shortened: as §1

CP250 = experiment: as above; details: P. falciparum in erythrocytes, SYBR Green DNA, 72 h; series mostly up to 28.7 µM
Procedure, shortened: as §1

CP252 = experiment: as above; details: P. falciparum in erythrocytes, SYBR Green DNA, 72 h; series mostly up to 28.7 µM
Procedure, shortened: as §1

CP256 = experiment: as above; details: P. falciparum in erythrocytes, SYBR Green DNA, 72 h; series mostly up to 28.7 µM
Procedure, shortened: as §1

CP269 = experiment: as above; details: P. falciparum in erythrocytes, SYBR Green DNA, 72 h; series mostly up to 28.7 µM
Procedure, shortened: as §1

CP297 = experiment: as above; details: P. falciparum in erythrocytes, SYBR Green DNA, 72 h; series mostly up to 28.7 µM
Procedure, shortened: as §1

CP315 = experiment: as above; details: P. falciparum in erythrocytes, SYBR Green DNA, 72 h; series mostly up to 28.7 µM
Procedure, shortened: as §1

CP325 = experiment: as above; details: P. falciparum in erythrocytes, SYBR Green DNA, 72 h; series mostly up to 28.7 µM
Procedure, shortened: as §1

CP329 = experiment: as above; details: P. falciparum in erythrocytes, SYBR Green DNA, 72 h; series mostly up to 28.7 µM
Procedure, shortened: as §1

JCK = experiment: as above; details: P. falciparum in erythrocytes, SYBR Green DNA, 72 h; series mostly up to 28.7 µM
Procedure, shortened: as §1

PAD = experiment: as above; details: P. falciparum in erythrocytes, SYBR Green DNA, 72 h; series mostly up to 28.7 µM
Procedure, shortened: as §1

PC15 = experiment: as above; details: P. falciparum in erythrocytes, SYBR Green DNA, 72 h; series mostly up to 28.7 µM
Procedure, shortened: as §1

[3] = system: Zika virus NS2B-NS3 protease (unlinked); experiment: Optimization of GU AMC qHTS for Zika virus inhibitors: Unlinked NS2B-NS3 protease assay (AID 1347151); details: recombinant ZIKV NS2B-NS3 protease, fluorogenic AMC substrate; series mostly up to 52.5 µM; also: nearly all actives have a fitted effect of over 80% in size
Procedure, shortened: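 Noncovalent NS2B hydrophilic domain–NS3 protease complex (25 nM final) in 10 mM Tris-HCl pH 8.0, 0.01% Tween 20; AMC substrate, room temperature 15 min (~20% conversion); fluorescence change normalized, 4-parameter Hill fit.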

[4] = system: Zika virus NS2B-NS3 protease (linked); experiment: 384 well plate NINDS AMC confirmatory qHTS for Zika virus inhibitors (AID 1347163); details: Recombinant NS2B-NS3 protease, Ac-VKTGKR-AMC fluorescence; series mostly up to 1 mM;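 also: linked protease at 5 30 or 60 nM final depending on run; fluorescence of AMC released from Ac-VKTGKR-AMC peptide cleaved by the protease; top concentration of the series differs between compounds; nearly all actives have a fitted effect of over 50% in size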
Procedure, shortened: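 Fluorescence at 355/460 nm was read after 25 minutes of cleavage of 30 microM Ac-VKTGKR-AMC at room temperature, in the dark. Before substrate addition, compounds (up to 1 mM final) sat ~15 minutes with 5, 30 or 60 nM linked protease. Signals were normalized to no-enzyme and no-inhibitor wells.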

Measured: Potency

CCCCC(=O)N(Cc1ccc(-c2ccccc2-c2nn[nH]n2)cc1)C(C(=O)O)C(C)C (stereo not given)
not listed: [3] | [4]
inactive: all other assays above

CC[C@H](C)[C@H]1O[C@]2(CC[C@@H]1C)C[C@@H]1C[C@@H](C/C=C(\C)[C@@H](O[C@H]3C[C@H](OC)[C@@H](O[C@H]4C[C@H](OC)[C@@H](O)[C@H](C)O4)[C@H](C)O3)[C@@H](C)/C=C/C=C3\CO[C@@H]4[C@H](O)C(C)=C[C@@H](C(=O)O1)[C@]34O)O2
inactive: [3] | [4]
